HT1080 IDH1KD tx: HT-1080 IDH1 knockdown cell toxicity (counter line); HT-1080 IDH1 knockdown viability, ATP luminescence, 48 h; Potency, µM (top dose mostly 46.1 µM), without a hit: at the top dose activity, negative = toxicity, most hits filed as cytotoxic; 360,000 compounds, 2% hits;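 also: potency is read from the fitted curve at half-maximal effect; 0% = DMSO wells and -100% = cell-free medium wells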
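HT-1080-IDH1KD cells (IDH1 knocked down), 750/well in RPMI with 5% FBS, treated with compound 48 h at 37 degrees C. Viability by CellTiter-Glo luminescence, normalised to DMSO and no-cell wells; concentration-response curves classed.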
TDP1 cell CPT: growth inhibition of DT40 Tdp1-/-;hTDP1 cells with camptothecin (screen for TDP1 inhibitors); chicken DT40 Tdp1-/-;hTDP1 cells + 20 nM CPT, ATP luminescence, 48 h; Potency, µM (highest dose often 46.2 µM), inactives show at the top dose activity change, negative = growth inhibition, hits mostly inhibitors; 420,000 compounds, 12% hits; also: potency is read from the fitted curve at half-maximal effect; nearly all actives have a fitted effect of over 55% in size
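Chicken DT40 Tdp1-/- cells stably complemented with human TDP1 were seeded at 400 cells/well in medium containing 20 nM camptothecin, exposed to pin-transferred compounds, and grown at 37 °C for at least 48 hr. Viability was read as ATP luminescence.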
HT1080NT lethal: kills 2HG-producing HT-1080-NT fibrosarcoma cells | AID 686970 | 360,000 compounds, 1.6% hits | Potency, µM (titrated, usually from 46.1 µM), for the others: at the highest dose activity, negative = less viability, actives largely listed as cytotoxic | HT-1080-NT fibrosarcoma viability, CellTiter-Glo ATP luminescence, 48 h;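 also: NT is the 2HG producing partner of a matched IDH1 knockdown line; potency is read from the fitted curve at half-maximal effect; 0% = DMSO-treated cells and -100% = media-only wells without cells; nearly all actives have a fitted effect of over 55% in size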
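Fibrosarcoma NT cells, 750 per well in 5% FBS RPMI, were exposed to compound for 48 hours. Viability: CellTiter-Glo luminescence.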
ALOX12 inh: inhibitors of human 12S-lipoxygenase ALOX12. purified 12hLO, xylenol orange hydroperoxide absorbance. Potency, µM (titrated, usually from 108 µM), for the others: at the highest dose activity change, negative = inhibition, actives largely listed as inhibitors. 580,000 compounds, 1.1% hits. AID 1671190. P18054; also: potency is read from the fitted curve at half-maximal effect
Target sequence (P18054 whole entry, looked up): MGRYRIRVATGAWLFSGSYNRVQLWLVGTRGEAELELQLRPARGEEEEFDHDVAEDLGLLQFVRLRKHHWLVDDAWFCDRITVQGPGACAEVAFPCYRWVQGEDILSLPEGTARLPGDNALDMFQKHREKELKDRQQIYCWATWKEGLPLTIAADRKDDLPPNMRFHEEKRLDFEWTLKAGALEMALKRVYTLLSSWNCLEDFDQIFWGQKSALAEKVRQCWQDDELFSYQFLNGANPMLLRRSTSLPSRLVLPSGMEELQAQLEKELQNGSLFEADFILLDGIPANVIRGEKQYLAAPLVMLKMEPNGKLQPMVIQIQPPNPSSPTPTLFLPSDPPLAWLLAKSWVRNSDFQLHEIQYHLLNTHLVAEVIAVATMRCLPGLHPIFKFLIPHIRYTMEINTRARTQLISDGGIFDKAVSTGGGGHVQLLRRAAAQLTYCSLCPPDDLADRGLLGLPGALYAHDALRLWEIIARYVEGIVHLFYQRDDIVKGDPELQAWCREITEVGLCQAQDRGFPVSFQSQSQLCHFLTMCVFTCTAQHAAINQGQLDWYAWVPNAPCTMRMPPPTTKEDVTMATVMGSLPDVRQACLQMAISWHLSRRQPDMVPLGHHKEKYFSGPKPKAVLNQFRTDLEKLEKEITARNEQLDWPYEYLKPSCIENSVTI
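Purified human 12hLO at 150 nM in 25 mM Hepes, 0.01% Triton X-100, pH 7.0, preincubated 15 min at room temperature with compound. Reaction started with 40 uM arachidonic acid, 30 min at room temperature. Hydroperoxide measured by Fe-xylenol orange, 573/405 nm absorbance ratio.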
DT40 TDP1 no CPT: qHTS for Inhibitors of human tyrosyl-DNA phosphodiesterase 1 (TDP1): qHTS in cells in absence of CPT. DT40 Tdp1-/- hTDP1 cells, no CPT, ATP luminescence, 48 h. Potency, µM (doses to about 46.2 µM), for the others: top-dose activity change, negative = growth inhibition, actives largely listed as inhibitors. 420,000 compounds, 15% hits. AID 686978, 2013; also: potency is read from the fitted curve at half-maximal effect; nearly all actives have a fitted effect of over 55% in size
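Growth of hTDP1-complemented DT40 Tdp1-knockout cells is measured by ATP luminescence after at least 48 hr compound exposure at 37 °C, with DMSO substituting for the 20 nM CPT used in the parallel screen.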
IL1B secr inh: inflammasome signaling inhibition, IL-1 beta readout; THP-1 LPS/ATP IL-1B secretion, AlphaLISA, 16 h; active compounds read low; activity change, % at 57.5 µM; 360,000 compounds, 4.7% hits; in the data active = activity change below about -50%; inconclusive = mostly about -30% to -49%
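THP-1 cells pretreated 1 hr with compounds (up to 57.5 uM final), then stimulated with LPS (250 ng/mL final) plus ATP (1.25 mM final); secreted IL-1B measured by AlphaLISA after 16 hr, decreased signal indicating inhibition.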
An asterisk follows results filed as active; ? = inconclusive; nt = no result shown; [ ] = another dose, or the depositor's remark. Many of the other results were omitted from the sample, so hits are more common in it than they were. Unless noted, calls follow the shape of the dose curve; as a rule, active = well fitted curve in the direction sought with a large enough effect; inconclusive = small, poorly fitted or top-dose-only effect, or another doubt; inactive = no such curve, though single readings can be large; an effect the other way counts as inactive or inconclusive. Unless noted, % is scaled to controls: 0 for no effect and ±100 for the full control effect.

SMILES	HT1080 IDH1KD tx	TDP1 cell CPT	HT1080NT lethal	ALOX12 inh	DT40 TDP1 no CPT	IL1B secr inh
COc1ccc(-c2nc(C)nc3c2CN(C(=O)c2ccccc2F)CC3)cc1	nt	nt	nt	12.2%[6.33 µM]	nt	nt
CCOC(=O)C1=CCN(S(=O)(=O)c2ccc(F)cc2)C1c1cccc(Cl)c1 (configuration not stated)	-15.2%	-20.4%	-10.1%	-17.6%	?	14.7
COc1ccc(C(O)c2nc(-c3cc(F)cc(F)c3)cs2)cc1 (configuration not stated)	?	16.4µM*	?	-29.3%	16.4µM*	-16.3
CCOC(=O)c1ccc2ncc(C(=O)OCC)c(Nc3ccccc3CC)c2c1	nt	nt	nt	-10.6%	nt	nt
COc1ccc(/C=C2\Sc3ccc(C(=O)NCc4cccnc4)cc3N(C)C2=O)cc1OC	23.1µM*	20.6µM*	23.1µM*	-5.7%	16.4µM*	-79.7*
OC(c1ccc(F)cc1)c1nc(-c2ccccc2)cs1 (configuration not stated)	-21.9%	?	-0.9%	-7.6%	?	1.4
Cc1cc(C)c2nc(N(Cc3cccnc3)C(=O)c3ccc(S(=O)(=O)N(C)C)cc3)sc2c1	nt	?	nt	-3.4%	18.4µM*	nt
Cc1c(Cl)cccc1NC(=S)NCc1ccccc1	-9.6%	-2.6%	-8.7%	?	?	?
CCS(=O)(=O)N1CCN(Cc2c[nH]c3ccccc23)CC1	7.1%	?	3.2%	?	-29.2%	29.5
CCC[C@@H](CNC)NC[C@H](Cc1ccccc1)NCCCCc1ccccc1	?	9.2µM*	?	-3.3%	11.6µM*	-70.2*
CN(NC(=O)C(C)(C)C)c1nc(-c2ccccc2)nnc1C(F)(F)F	-1.6%	?	2.3%	-7.9%	-29.2%	15.0
O=C(COC(=O)C1CC(=O)N(CCc2ccccc2)C1)c1ccc[nH]1 (configuration not stated)	7.0%	10.7%	9.0%	0.3%	-1.7%	0.0
CCc1c(C#N)c(SCCC(=O)Nc2ccc(F)cc2)nc2c1C(=O)CC(C)(C)C2	?	16.4µM*	?	0.0%	?	-29.5
O=C(c1ccco1)N1N=C(c2ccc3nccnc3c2)CC1c1ccccc1 (configuration not stated)	-0.6%	?	-1.8%	5.6%	18.4µM*	-27.3
CC(C)Oc1ccc(C(=O)NC2(C(F)(F)F)NC(=O)N(CCCc3ccccc3)C2=O)cc1 (configuration not stated)	?	?	-2.0%	-34.0%	?	-63.9*
O=C(c1ccccc1)c1ccc2nc(-c3ccco3)c(-c3ccco3)nc2c1	18.4µM*	20.6µM*	?	?	20.6µM*	-18.4
CCOC(=O)c1cn(CC2CC2)c2cc(F)c(F)cc2c1=O	-10.7%	4.1%	-8.7%	-0.2%	-24.1%	-9.9
COc1ccccc1NC(=O)CSc1nnc(C2CCCCC2)n1-c1ccccc1	-20.1%	20.6µM*	-21.3%	-22.0%	11.6µM*	-23.8
O=C(NCCc1ccccc1)c1ccc2nc(-c3ccco3)c(-c3ccco3)nc2c1	-0.6%	20.6µM*	3.9%	nt	18.4µM*	?
Cc1cc(C)n(CC(O)COc2ccc(Cl)cc2Cl)n1 (configuration not stated)	13.1%	?	10.9%	3.6%	20.6µM*	-51.7*
CC(C)Oc1ccc(CNC(=O)c2ncoc2-c2cccs2)cc1	nt	nt	nt	8.5%	nt	nt
COc1ccc(C(=O)n2c(-c3ccco3)nc3ccccc32)cc1	5.8µM*	6.51µM*	?	-15.6%[57.4 µM]	4.11µM*	-6.3
C[C@]1(O)CCN(C(=O)CC(c2ccccc2)c2ccccc2)C[C@@H]1O	nt	nt	nt	-7.2%	nt	nt
COc1ccc(OC)c(CN2CCCC(COc3ccccc3C(=O)N3CCCC3)C2)c1 (configuration not stated)	nt	nt	nt	48.6%	nt	nt
CCOC(=O)C1=CNc2cc(C)nn2C1(O)C(F)(F)F (configuration not stated)	nt	nt	nt	47.4%	nt	nt
COC(=O)CSc1cccc2c1C(=O)CC2c1ccccc1 (configuration not stated)	4.5%	6.3%	0.0%	1.5%	-5.6%	-11.7
